In PubChem BioAssay (NCI):
The panel holds about 83,000 compounds, 20% with a hit somewhere; the sample as a whole holds those more often.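 Percent growth is the endpoint: 0 to 100 indicates growth inhibition (40 means 60% inhibition), 0 means no net growth, and negative values indicate cell death.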 Unmarked numbers belong to inactive results. Activity calls are given as the source filed them. How the source made its calls: active means growth percent below 10; inactive means the rest.

These compounds were tested on KM12 colon (assay: NCI-60 one-dose screen, 48 h (100 = growth as untreated, 0 = no growth, -100 = all killed)). Conditions: 10 µM.

SMILES	growth
COc1cc2cc(C(=O)N3C[C@@H](CCl)c4c3cc(OC(=O)N3CCN(C)[C@@H]5CSSC[C@H]53)c3ccccc43)[nH]c2c(OC)c1OC	-9.39% (active)
CC1=C(CCC=O)C2=C(C)C3(CC3)[C@@](C)(O)C(=O)C2=C1	-72.9% (active)
COC(=O)C[C@](O)(CCC(C)C)C(=O)O[C@@H]1C(OC)=C[C@]23CCCN2CCc2cc4c(cc2[C@H]13)OCO4	-20.8% (active)
O=C(/C=C/c1ccc(Cl)cc1)c1nc2ccccc2n1Cc1ccc(F)cc1	24.9%
CC[C@]12C=CCN3CC[C@@]4(c5ccc(OC)cc5N(C)[C@H]4[C@@](O)(C(=O)OC)[C@@H]1OC(=O)CCC[P+](C1CCCCC1)(C1CCCCC1)C1CCCCC1)[C@@H]32	-63.4% (active)
CC1=C2C(=C[C@@](C)(COP(=O)(Oc3ccccc3)Oc3ccccc3)[C@@H]2O)C(=O)[C@@](C)(O)C12CC2	-29.3% (active)
CC(=O)Oc1ccccc1C(=O)NC([Se])=NC1CCCCC1	5.47% (active)
CCOP(=O)(CC(F)(F)C(F)(F)F)OCC	89.3%
CC(C)C[C@H](NC(=O)CNC(=O)C[C@H]1O[C@@H]2OC3(C)CC[C@H]4[C@H](C)CC[C@@H]([C@H]1C)[C@@]24OO3)B(O)O	-15.4% (active)
C[C@H]1[C@@H](Oc2ccc(-c3cn(-c4ccnc5cc(Cl)ccc45)nn3)cc2)O[C@@H]2OC3(C)CC[C@H]4[C@H](C)CC[C@@H]1[C@@]24OO3	25.6%
C[C@H]1[C@H](OC(=O)CCC(=O)N(CCCc2cn(-c3ccc([N+](=O)[O-])cc3)nn2)CCNc2ccnc3cc(Cl)ccc23)O[C@@H]2OC3(C)CC[C@H]4[C@H](C)CC[C@@H]1[C@@]24OO3	33.6%
